# Measured values published in PubChem BioAssay AID1745847 (National Center for Advancing Translational Sciences (NCATS), 2022).
# Among all 2,100 compounds or so, about 670 (32%) were called active. Not shown: some 50% with an inconclusive outcome. The list shows a part of the results. Unmarked numbers belong to inactive results. Calls come from the whole dose curve; as a rule, active = well fitted inhibition curve with a large enough effect; inconclusive = small, poorly fitted or top-dose-only effect; inactive = no such curve, though single readings can be large or run the other way.
# Experiment: CMV-Luciferase Counterscreen for Inhibitors of ATXN expression; note: nearly all actives have a fitted effect of over 55% in size
# Settings: HEK-293 CMV-luciferase reporter, luminescence, 24 h; series mostly up to 57.5 µM
# % is set by controls: 0 for no effect and ±100 for the full control effect; potency is the fitted concentration of half-maximal effect.
SMILES,Potency,"activity change, negative = inhibition"
Cc1ccc(C(=O)NNC(=O)CCCN2C(=O)/C(=C/c3ccccc3Cl)SC2=S)cc1,11.2 µM (active),–
Cc1cc2oc3cc(NCCC4CCCN4C)ccc3c(=O)c2cc1C (centres undefined),inactive,–
COc1ccc(N=Cc2cc3c(cc2O)OC(N)=C(C#N)C3c2ccccc2)cc1 (centres undefined),–,-22.6% [at 11.4 µM]
Cc1ccc(OCCCC(=O)NNC(=O)c2ccccn2)cc1,11.2 µM (active),–
O=C(N/N=C/c1cc([N+](=O)[O-])ccc1O)c1cccc2cc[nH]c12,2.82 µM (active),–
CC(C)(O)C#Cc1ccc([C@@H]2C[C@H]3CN(c4ccccc4)C(=O)[C@]34CCCN24)s1,inactive,–
Cc1ccc(-c2c(C#N)c(N)n3c(nc4ccccc43)c2C#N)cc1,7.08 µM (active),–
CC(=O)Nc1ccc(N(CC(O)Cn2c3ccccc3c3ccccc32)S(=O)(=O)c2ccc(C)cc2)cc1 (centres undefined),20 µM (active),–
Cc1nnc(SC(C)C(=O)Nc2ccc(Cl)cn2)n1Cc1ccccc1 (centres undefined),inactive,–
COc1ccc(C(=O)c2sc(Nc3ccccc3)nc2N)cc1OC,inactive,–
O=C(Nc1ccc(Cl)cc1)Nc1nc(-c2sccc2Br)cs1,inactive,–
Cc1cccc2sc(N(CCCN(C)C)C(=O)c3ccco3)nc12,inactive,–
CC[C@]12c3[nH]c4ccc(Cl)cc4c3CCN1C(=O)[C@@H](CC(=O)NCC13CC4CC(CC(C4)C1)C3)C[C@@H]2C(=O)N1CCN(C(=O)C2CC2)CC1,14.1 µM (active),–
ClC(Cl)(Cl)c1nc2ccccc2n2nncc12,–,-25.9% [at 11.4 µM]
CCOC(=O)c1ccccc1NC(=O)CSc1nc2ccccc2c(=O)n1CCCN1CCOCC1,17.8 µM (active),–
O=C(CCC(=O)Nc1ccc(Br)cc1)N/N=C/c1ccccc1O,1.26 µM (active),–
CCOC(=O)c1sc2nc(CSc3ccccc3)nc(NCCN(C)C)c2c1C,inactive,–
CN(C)CCNC(=O)c1cccc2[nH]c(-c3ccncc3)nc12,–,-19.8% [at 11.4 µM]
CCN(CC)c1ccc(/C=N/NC(=O)CNC(=O)C2COc3ccccc3O2)c(O)c1 (centres undefined),0.398 µM (active),–
CC1=CC(C)(C)Nc2ccc(OC(=O)CN3C(=O)c4cccc5cccc(c45)C3=O)cc21,15.8 µM (active),–
CCC(=O)NC(c1ccc(Cl)cc1Cl)c1ccc2cccnc2c1O (centres undefined),2.24 µM (active),–
FC(F)(F)c1ccc(N2CCN(c3cc(-c4ccccc4)nc4ncnn34)CC2)nc1,1.58 µM (active),–
CC1(C)c2[nH]c3ccccc3c2C[C@H]2C(=O)N(Cc3ccccc3F)C(=O)N21,17.8 µM (active),–

SMILES,Potency,"activity change, negative = inhibition"
COc1ccc2nc(C)cc(SCC(=O)N/N=C/c3ccc(O)cc3O)c2c1,11.2 µM (active),–
COc1cc2c3nnc(-c4ccc(F)cc4)c-3cn(Cc3ccccc3F)c2cc1OC,–,65% [at 11.4 µM]
CCOC(=O)Oc1c(OC)cc(C(=O)O[C@@H]2C[C@@H]3CN4CCc5c([nH]c6cc(OC)ccc56)[C@H]4C[C@@H]3[C@H](C(=O)OC)[C@H]2OC)cc1OC,28.2 µM (active),–
CN(C)CCCN(C(=O)c1ccc2c(c1)CCCC2)c1nc2cc3c(cc2s1)OCO3,inactive,–
Cc1ccc(/C=C2\SC(=S)N(CCCC(=O)Nc3cc(C)on3)C2=O)cc1,3.55 µM (active),–
CCCCc1ccc(NC(=O)N2CCN(c3cc(C)nc4ccccc34)CC2)c(C)c1,12.6 µM (active),–
COc1cccc(NC(=O)CSc2nc3ncc(Br)cc3[nH]2)c1,–,193% [at 11.4 µM]
Cc1ccc(OCC(=O)N2CCN(c3nnc(-c4ccc(C)cc4)c4ccccc34)CC2)cc1,2.24 µM (active),–
C=CCc1cccc(/C=N/NC(=O)c2ccccc2Br)c1O,10 µM (active),–
COc1cccc(C(NC(C)=O)c2ccc3cccnc3c2O)c1 (centres undefined),2.82 µM (active),–
Cc1nc2ccccc2n1-c1nc(-c2ccco2)cc(C(F)(F)F)n1,inactive,–
Cc1nnc(N/N=C/c2ccccn2)[nH]c1=O,1.78 µM (active),–
CN(C)CCC(c1ccc(Br)cc1)c1ccccn1 (centres undefined),inactive,–
O=C(C1CCCCC1)N1CCN(c2ccnc3cc(Cl)ccc23)CC1,5.01 µM (active),–
O=C(N/N=C/c1ccc(O)cc1O)c1ccncc1,3.98 µM (active),–
CCN1CC2=C(OC(N)=C(C#N)C2c2cccs2)/C(=C\c2cccs2)C1 (centres undefined),–,-3.4% [at 11.4 µM]
COc1cc(C(=O)NCc2ccncc2)cc(Br)c1OCc1ccccc1,3.98 µM (active),–
CC(C)(C)c1ccc(C(=O)N2CCCCCC2=O)cc1,5.01 µM (active),–
Oc1ccc(Cl)c2cccnc12,inactive,–
CC(C)(C)c1ccc(NC(=O)N2CCCN(c3c(Cl)cncc3Cl)CC2)cc1,inactive,–
N=c1c2c(n(Cc3ccc(Br)cc3)c3c1CCC3)CCCC2,0.501 µM (active),–
COc1ccccc1-c1ccc2c(c1)C(C)(Cc1cccc(F)c1)C(=O)N2 (centres undefined),28.2 µM (active),–
O=C(O)CSc1cc(NS(=O)(=O)c2cccc([N+](=O)[O-])c2)c2ccccc2c1O,3.55 µM (active),–

SMILES,Potency,"activity change, negative = inhibition"
COc1ccc(-c2cc(C3CCN(c4ccc(C(C)=O)cc4[N+](=O)[O-])CC3)[nH]n2)cc1,11.2 µM (active),–
COc1cc(CNCc2ccncc2)cc(Br)c1OCc1ccccc1F,2 µM (active),–
CN(c1ccccc1)S(=O)(=O)c1ccc(C(=O)Nc2nnc(-c3ccc(F)cc3)o2)cc1,10 µM (active),–
COc1ccc(CNc2ncnc3c2[nH]c2ccccc23)cc1,2.82 µM (active),–
Cc1cc(C)c2nc(N(CCCN(C)C)C(=O)c3ccc4c(c3)OCCO4)sc2c1,28.2 µM (active),–
COc1ccc(/C=N/NC(=O)c2cccc([N+](=O)[O-])c2)c2ccccc12,–,-1.17% [at 11.4 µM]
Cc1onc(-c2c(Cl)cccc2Cl)c1C(=O)N/N=C(\N)COc1ccc(Cl)cc1,3.55 µM (active),–
CC1CCCCC1NC(=O)/C(C#N)=C/C=C/c1ccccc1[N+](=O)[O-] (centres undefined),3.55 µM (active),–
CCCCC(=O)NC(c1ccc(N(C)C)cc1)c1ccc2cccnc2c1O (centres undefined),1.78 µM (active),–
Fc1ccc2[nH]c3c(NCc4ccccc4)ncnc3c2c1,0.631 µM (active),–
O=C(C1CCC(CNS(=O)(=O)c2cccs2)CC1)N1CCN(c2ccc(F)cc2)CC1 (centres undefined),4.47 µM (active),–
COc1cccc(OC)c1C(=O)OCC(=O)NC(=O)NCc1ccccc1,–,-4.44% [at 11.4 µM]
O=C(CN1CCOCC1)N/N=C/c1c(O)ccc2ccccc12,8.91 µM (active),–
Cc1nc(N=C(N)N)nc2c(C)cccc12,inactive,–
COCCCn1c(-c2ccc(S(=O)(=O)N3CCOCC3)cc2)csc1=Nc1ccccc1,3.98 µM (active),–
COc1cc(/C=N/Nc2snc(SC)c2C#N)cc(OC)c1OC,inactive,–
Cc1cnc(NC(=O)CCCc2nc3ccccc3s2)s1,inactive,–
O=c1c2c(nc3c(-c4ccc(Cl)cc4)c[nH]n13)CCCC2,0.891 µM (active),–
CCCc1cc(=O)[nH]c(-n2[nH]c3c(c2=O)CCCC3)n1,12.6 µM (active),–
CCOC(=O)[C@H]1[C@H]2COc3ccc(OC)cc3[C@@H]2N2C(=O)c3cc(OC)c(OC)cc3NC(=O)[C@@]12C,–,6.45% [at 11.4 µM]
CCN(CC)S(=O)(=O)c1cccc(C(=O)N/N=C(\C)c2ccc(O)cc2O)c1,4.47 µM (active),–
CN(C)CCOc1ccc(-c2c(-c3ccccc3)sc3ccccc23)cc1,22.4 µM (active),–
CCN(CC)c1ccc(/C=C/c2cccc[n+]2C)c(OC)c1,2 µM (active),–

SMILES,Potency,"activity change, negative = inhibition"
OC1(c2ccc(Br)cc2)CCNCC1,–,0.489% [at 11.4 µM]
C/C(=N\OCC(=O)N/N=C/c1ccccc1O)c1cccs1,12.6 µM (active),–
COCCCNCCCOc1ccc(Cl)cc1C(C)(C)C,22.4 µM (active),–
COCCCn1c(N)c(-c2nc3ccccc3n2C)c2nc3ccccc3nc21,17.8 µM (active),–
O=C(N/N=C(\Cc1ncc[nH]1)c1ccccc1)c1cccnc1,3.98 µM (active),–
N#Cc1c(N)n(C2OC(CO)C(O)C2O)c2ncnc(N)c12 (centres undefined),inactive,–
O=C(NNC(=O)C12CC3CC(CC(C3)C1)C2)c1ccccn1,8.91 µM (active),–
COc1ccc(N2C3=C(CC4=C2CC(C)(C)CC4=O)C(=O)CC(C)(C)C3)cc1,–,-2.52% [at 11.4 µM]
Cc1ccc(C)n1-c1ccc(C(=O)N2CCC(C(N)=O)CC2)cc1,–,4.95% [at 11.4 µM]
Cc1noc(C)c1CSCC(=O)Nc1nc(-c2ccc(F)c(F)c2)cs1,25.1 µM (active),–
Cc1ccc(C(=O)O)cc1N1C(=O)c2cccc3c([N+](=O)[O-])ccc(c23)C1=O,inactive,–
c1cc2c(cc1-c1cnc3n1CCC3)OCCO2,inactive,–
O=C(Nc1cccc2cccnc12)c1csc(COCCO)n1,inactive,–
Cc1ccccc1C(=O)N1CCN(c2ccc(NC(=O)c3ccco3)cc2Cl)CC1,12.6 µM (active),–
CCCC(=O)NC(c1ccc(C)cc1)c1ccc2cccnc2c1O (centres undefined),2 µM (active),–
Cn1c(NCCN2CCCC2)nc2cc(-c3ccsc3)sc2c1=O,inactive,–
C=CS(=O)(=O)c1c2cc(OC)ccc2nc2ccc(OC)cc12,inactive,–
COc1ccc([C@@]2(C(C)C)ON(c3ccccc3C(F)(F)F)C2=O)cc1,–,-27.1% [at 11.4 µM]
O=C(CSc1ccc2ccccc2c1)Nc1nc2ccccc2[nH]1,–,78.8% [at 11.4 µM]
Cc1ccc(NC(=O)COc2ccc(/C=C3/SC(=Nc4ccccc4)N(Cc4cccnc4)C3=O)cc2)cc1,inactive,–
